From PubChem BioAssay AID588348 (Broad Institute, 2011)
Screen size: about 1,300 compounds; fewer than 10 were called active.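 Rule for the calls: active = fitted half-maximal dose AC50 no more than ten times the top valid tested dose, with luminescence dropping as dose rises; inconclusive = poor fit, or flat fit with 30 to 70% inhibition; inactive = the rest, signal increases included.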 These entries were drawn from the full list.

Assay: ADP-Glo luciferase interference without Dyrk1A, dose response, artefact control for Dyrk1A inhibitor project, biochemical, luminescence, cherry-pick, set 02 (AID 588348)
Details: ADP-Glo luciferase artifact assay, no Dyrk1A; series mostly up to 12 µM

outcome, inactive:
COc1c(O)cc2oc(-c3ccc(O)c(O)c3)cc(=O)c2c1O
CCN(CC)c1ccc(NC(=O)CCc2nnc3ccc(N4CCCCC4)nn23)c(C)c1
CCOC(=O)Cn1c(-c2cccnc2Cl)nc2ccccc21
Cc1cc(/C=N/Nc2ccc([N+](=O)[O-])cn2)c(C)n1-c1cccc(C(=O)O)c1
Cc1noc(C)c1-c1ccc2ncnc(NC(C)c3ccco3)c2c1 (configuration not stated)
COc1ccc2c(Cl)c(C(=O)NCc3ccco3)sc2c1
Cc1cccc(-c2nc(Nc3ccc(O)cc3)c3ccccc3n2)c1
Oc1ccc(-c2nc3ccccc3nc2-c2ccc(O)cc2O)c(O)c1
Oc1ccc(-c2[nH]ncc2-c2nc3ccccc3s2)c(O)c1
NC(=S)c1ccc(C(N)=S)o1
Nc1nonc1-n1nnc(C(=O)N/N=C\c2ccncc2)c1CN1CCCCC1
C=C(C)Cn1c(N2CCN(CC)CC2)nc2c1c(=O)[nH]c(=O)n2C
Nc1nc(SCc2ccc([N+](=O)[O-])cc2)c2ncn(C3OC(CO)C(O)C3O)c2n1 (configuration not stated)
Nc1nc(NCCCN2CCOCC2)nc(Nc2ccccc2)c1[N+](=O)[O-]
Cc1ccc(/C=C(\C#N)C(=O)Nc2cccc3ncccc23)o1
CC(=O)Oc1ccc2c(c1)C(=O)c1ccccc1C2=O
CCc1cc2c(NC3CCCC3)ncnc2s1
COc1ccc(S(=O)(=O)N(C)C[C@H]2Oc3ccc(NS(=O)(=O)c4cccs4)cc3CC(=O)N([C@H](C)CO)C[C@H]2C)cc1
COc1ccc2oc(N)c(C=O)c(=O)c2c1
COc1ccc2[nH]c(C)c(CCN(Cc3cccs3)C(=S)Nc3ccccc3OC)c2c1
NS(=O)(=O)c1ccc(-c2ccc(/C=C3\SC(=O)NC3=O)o2)cc1
O=C(NC(Nc1nc2ccc([N+](=O)[O-])cc2s1)(C(F)(F)F)C(F)(F)F)c1ccccc1
O=C1/C(=C/c2ccc3c(c2)OCO3)Oc2cc(OCC(=O)N3CC(O)C[C@H]3C(=O)O)ccc21 (some centres not stated)
CCOc1cc(/C=C2\SC(N3CCCCC3)=NC2=O)ccc1O
CCc1n[nH]c(=S)n1/N=C/c1c[nH]c2ccc(Br)cc12
CC(=O)C1C(c2ccc(Cl)cc2)NC(=O)NC1(O)C(F)(F)F (configuration not stated)
CC(=O)Nc1cccc(-c2cnc3ccccc3n2)c1
Oc1ccc(-c2csc(Nc3cccnc3)n2)cc1
CCOCCCNC(=O)C(NC(=O)c1ccc(=O)[nH]c1)c1ccc(Cl)cc1 (configuration not stated)
CN1c2ccc(C=O)c3c(C=O)ccc(c23)N(C)C1(C)C
O=C1N=C(N2CCc3ccccc3C2)S/C1=C\c1ccc(O)cc1
O=C(NCCc1ccccc1)C1CCN(S(=O)(=O)c2ccc(Br)s2)CC1
CCn1c(NC(=O)c2ccccc2)c(-c2cccs2)c(=O)c2ccccc21
COc1cccc(C(=O)NNC(=O)/C=C/c2ccccc2)c1
C[C@@H]1O[C@@H](OC[C@H]2O[C@@H](Oc3c(-c4ccc(O)cc4)oc4cc(O)cc(O)c4c3=O)[C@H](O)[C@@H](O)[C@@H]2O)[C@H](O)[C@H](O)[C@H]1O
Cc1noc(NS(=O)(=O)c2ccc(NC(=O)c3oc4ccc(F)cc4c3C)cc2)c1C
COc1cc(O)c2c(=O)c3c(O)c(O)ccc3oc2c1OC
